Results: ChEMBL document CHEMBL3988442, “University of Dundee, Small-Polar-MMV Screening Library” (2021)
In all, about 38,000 compounds went through this assay and about 1,200 (3.2%) showed an effect of 50% or more. The median lay at about -58%. Shown is part of a subset that was picked to be rich in strong results.

Tested on: Plasmodium falciparum
Assay: Calibr Malaria Delayed Death Assay SOP
Assay type: functional, organism-based
Set-up: scale not given: in the data most compounds retested in dose-response had high values
Settings: concentration 4.99e-06 (unit not given; other assays of the set use mol/L)

| Structure (SMILES) | Percent Effect |
| --- | --- |
| Cc1noc(Cl)c1CCC(=O)N1CCN(CC(C)(C)O)CC1 | -36.25% |
| O=C(c1cnn2c1OCCC2)N1CCN(C(=O)C2CCCO2)CC1 (stereo not drawn) | -54.26% |
| O=c1[nH]cccc1-c1nccc(C2(c3ccccc3Cl)CCNCC2)n1 | -5.024% |
| CCc1nc(C)c(CC(=O)N2CCC3(CC2)OCCCC3OC)c(=O)[nH]1 (stereo not drawn) | -118.2% |
| Cc1cc(C)n(CC2CN(CC3CCCC3)CCO2)n1 (stereo not drawn) | -35.36% |
| O=S(=O)(NCCCN1CC=CC1)c1cncc(Cl)c1 | -214.3% |
| COc1nn(C)cc1-c1nnc(SCc2cccnc2)n1C | -46.9% |
| CC(C)c1nccn1C1CCCN(C(=O)CCCc2ccccn2)C1 (stereo not drawn) | -134.4% |
| COc1ccccc1OC1CN(C(=O)Cc2c(C)nc3ccccn23)C1 | -26.12% |
| CNc1oc(-c2cc(S(=O)(=O)N3CCCC3)c(C)o2)nc1C#N | -60.45% |
| Cc1ccc(Sc2ccc(CN3CCC4(CCCNC4=O)C3)o2)cc1 (stereo not drawn) | 71.68% |
| O=S(=O)(NCc1ccc(S(=O)(=O)N2CCCC2)s1)c1ccc(Cl)cc1 | -58.72% |
| Cc1nc(NCC23CCCN2CCC3)cc(C2CCCNC2)n1 (stereo not drawn) | -55.92% |
| COc1ccc(CCC(=O)NCCN2CCC(c3cccs3)CC2)cc1 | 74.85% |
| OC1CCN(Cc2ccc(CNc3ccc(Cl)cn3)cc2)CC1 | -61.51% |
| Nc1ncc(C(=O)N2CCN(c3nccs3)CC2)cc1Cl | -61.47% |
| CC(C)[C@H](NC(=O)NC1CCS(=O)(=O)C1)C(=O)NCc1ccc(Cl)cc1 (stereo partly drawn) | -111.5% |
| CNc1nc(C)c(C(=O)N2C[C@@H](C(=O)O)[C@H](C3CC3)C2)s1 | -129.8% |
| CCn1nc(C)c(CN(CCOC)Cc2ccccn2)c1C | -17.72% |
| Cc1ccc(C(=O)Cc2c(Cl)nc3n(C)c(=O)n(C)c(=O)n23)cc1 | -11.12% |
| CN1CCN(Cc2ccccc2CNC(=O)c2ccc(Br)cc2F)CC1 | 47.71% |
| CC(C)(C)OC(=O)NC1CCCN(Cc2cccs2)C1 (stereo not drawn) | 25.55% |
| CCCc1nc2c(c(C)c(C)n2Cc2cccnc2)c(N)c1CC | 64.11% |

| Structure (SMILES) | Percent Effect |
| --- | --- |
| COCCO[C@@H]1CCN(C(=O)c2occc2C)[C@H]1Cc1cnn(C)c1 | -35.95% |
| COc1ccc(-c2ccc(C(=O)N3CCC[C@@H]3CO)o2)cc1 | -98.07% |
| O=C1CC2(CCN(Cc3ccoc3)CC2)CN1Cc1cc(F)cc(F)c1 | 54.75% |
| N#Cc1c(SCCN2CCCCCC2)sc2c(O)cc(O)nc12 | -30.34% |
| CCc1c(C)n(CCC#N)c2nc3ccccc3n2c1=O | -59.08% |
| Cc1cc(C)cc(CN2CCC3(CC2)CC(Nc2ncccn2)CO3)c1.O=C(O)C(F)(F)F (stereo not drawn) | 60.22% |
| COCCN(C)c1nc(-c2ccncc2)nc2c1CCN(C(C)=O)C2 | -64.34% |
| Cc1cc(C(=O)N2CCCC2c2nnc3n2CCCCC3)on1 (stereo not drawn) | -57.59% |
| Cc1ccc(CN2C[C@@H]3CCCO[C@@H]3[C@H](N(C)Cc3ccco3)C2)s1.O=C(O)C(F)(F)F.O=C(O)C(F)(F)F | 73.4% |
| Cc1nnsc1C(=O)NCc1cccnc1N1CCc2ccccc2C1 | -86.78% |
| Cn1ccnc1CN1CCCC2(CCN(CC3CCCO3)CC2)C1.O=C(O)C(F)(F)F.O=C(O)C(F)(F)F (stereo not drawn) | 15.47% |
| CS(=O)(=O)CCCNC(=O)Nc1sc2ccccc2c1Cl | -18.18% |
| CN1[C@H](Cn2cccn2)C[C@@H]2CN(C(=O)Cc3cccs3)CC[C@@H]21 | -36.35% |
| Cc1nc2ccccc2nc1CN1CCCC1Cn1cccn1 (stereo not drawn) | 67.78% |
| Cn1cc(CN2CC[C@H]3O[C@H](C(=O)NC4CC4)CC[C@H]32)c2ccccc21.O=C(O)C(F)(F)F | 22.79% |
| c1ccc(Cc2n[nH]c(C3CCOC3)n2)cc1 (stereo not drawn) | -53.42% |
| Cc1nc(CN2CCC23CCN(Cc2ccoc2)CC3)cs1 | 35.85% |
| CC(NCCN1CCC(N(C)C)CC1)c1ccc(F)cc1N(C)C (stereo not drawn) | 55.63% |
| O=C(NCCN1CCCCC1)c1nc(-c2cccc3[nH]ccc23)no1 | 15.88% |
| CCCSCC(=O)N1CCCC(CO)(CCC)C1 (stereo not drawn) | -200.5% |
| c1cnn(C2CN(c3nc(-c4ccncc4)nc4c3CCC4)C2)c1 | -81.86% |
| COCCNC(=O)c1nc(-c2ccc3cc[nH]c3c2)no1 | -158.8% |
| O=C(NCCC(O)c1ccccc1)c1ccco1 (stereo not drawn) | -97.01% |

| Structure (SMILES) | Percent Effect |
| --- | --- |
| CCSc1nnc([C@@H](N)CC(C)C)o1.Cl | -105.7% |
| Cn1c2c(c(=O)n1C)CN(C(=O)c1cnccn1)CCC2 | -106.6% |
| CCS(=O)(=O)N1CCc2ccc(NC(=O)Nc3cccc(C)c3)cc21 | -42.73% |
| CN(C)C(=O)CN1CCOCC2(C1)CN(c1ncc(F)cn1)CCO2.O=C(O)C(F)(F)F (stereo not drawn) | -15.1% |
| O=C(O)C(F)(F)F.O=C(c1cnccn1)N1C[C@@H](OCc2ccncc2)[C@@H]2OCCC[C@@H]21 | -88.13% |
| O=C(O)C(F)(F)F.c1ccc(NC[C@@H]2CCC[C@@H]3CN(c4ncccn4)C[C@@H]32)nc1 | 71.6% |
| CCC(=O)NCC(CC)Oc1cccc(F)c1 (stereo not drawn) | -6.3% |
| O=C(NCCN1CCCCC1)c1cccc(Cl)c1Cl | 47.98% |
| COc1cc2c(cc1CN1CCCCC1CN1CCOCC1)CCC2 (stereo not drawn) | 64.85% |
| Fc1ccc(CNCc2cc(Br)c3c(c2)OCO3)cc1 | -20.04% |
| CC(Nc1nc(-c2ccccc2)nc2c1CCNCC2)c1cccnc1 (stereo not drawn) | 90.56% |
| CCC(=O)N1CCCC1c1csc(Nc2cnccn2)n1 (stereo not drawn) | -46.83% |
| Cn1ccnc1CCNC(=O)C1CCCN(Cc2cccc(F)c2)C1 (stereo not drawn) | 58.15% |
| COc1cccn(CC(=O)N2CCC3(CCNCC3)C2)c1=O | -26.75% |
| FC(F)(F)c1cccc(OC2CCN(Cc3ncc[nH]3)CC2)c1 | -24.7% |
| CN(C)c1nc(N)nc(CN2CCCC(c3ccccc3)CC2)n1 (stereo not drawn) | 53.37% |
| c1ccc2oc(CN3CCCCC3Cn3cncn3)nc2c1 (stereo not drawn) | -88.89% |
| Cc1ccc(CC(=O)NCC(Cc2ccc(F)cc2)C(N)=O)cn1 (stereo not drawn) | -64.69% |
| CC1CCN(C(=O)c2cnc3cc(C(=O)N(C)C)n(C)c3c2)CC1 | -87.49% |
| Cc1noc([C@H]2COC[C@H]3CN(C(=O)Cc4cccs4)C[C@H]32)n1 | -60.46% |
| Cc1nc(CNc2nc(-c3ccco3)nc3c2CCNCC3)n[nH]1 | -85.54% |
| CCc1c(-c2ccccc2)nc2c(c(C)c(C)n2CCN(C)C)c1N | 66.32% |
